# Calb FLC: C. albicans growth modulation with fluconazole. AID 1979. C. albicans CaCi-2 (fluconazole-resistant clinical isolate) + fluconazole, Alamar Blue growth, 48 h. 300,000 tested, 0.57% active. growth inhibition, % (concentration not given with the values);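 active = growth inhibition above about 58% in most replicates, limit read from the data, passing the limit was not always enough; inconclusive = exactly half the replicates above a set limit; inactive = most replicates below a set limit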;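 note: all wells also contain fluconazole at 8 µg/ml as a sub-toxic cotreatment; 0% = median of DMSO wells and 100% = median of geldanamycin control wells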
# Rpn11 block: inhibitors of human proteasome Rpn11. AID 588493. human 26S proteasome, Ub4-pepOG fluorescence polarization; 20S core pre-blocked with epoxomicin. inhibition, % at 20 µM. 360,000 tested, 0.59% active;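 active = inhibition at 20 µM, scaled to each plate's controls, above about 33%, limit read from the data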
# TPT1 inhibitor: C. albicans TPT1 enzyme inhibition | recombinant caTPT1, FP RNA substrate dephosphorylation | inhibition, % at 5 µM | 300,000 tested, 0.81% active | AID 1962;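 active = inhibition above the mean of all tested compounds plus 3 SD, set per screening campaign, cut at about 24% in these data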;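 note: plate controls were DMSO alone for no effect and ferristatin control at 100 nM for full effect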
# IDE act: IDE (human) activation, cell-based. P14735. HEK cells, FAbeta-B cleavage, fluorescence polarization; 0% vehicle, 100% cell-free pure enzyme wells. activation, % at 5.96 µM. 340,000 tested, 0.073% active. AID 493087;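 active = activation above the mean of all tested compounds plus 3 SD, set per screening campaign, cut at about 17% in these data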
# Target sequence (P14735 whole entry, looked up): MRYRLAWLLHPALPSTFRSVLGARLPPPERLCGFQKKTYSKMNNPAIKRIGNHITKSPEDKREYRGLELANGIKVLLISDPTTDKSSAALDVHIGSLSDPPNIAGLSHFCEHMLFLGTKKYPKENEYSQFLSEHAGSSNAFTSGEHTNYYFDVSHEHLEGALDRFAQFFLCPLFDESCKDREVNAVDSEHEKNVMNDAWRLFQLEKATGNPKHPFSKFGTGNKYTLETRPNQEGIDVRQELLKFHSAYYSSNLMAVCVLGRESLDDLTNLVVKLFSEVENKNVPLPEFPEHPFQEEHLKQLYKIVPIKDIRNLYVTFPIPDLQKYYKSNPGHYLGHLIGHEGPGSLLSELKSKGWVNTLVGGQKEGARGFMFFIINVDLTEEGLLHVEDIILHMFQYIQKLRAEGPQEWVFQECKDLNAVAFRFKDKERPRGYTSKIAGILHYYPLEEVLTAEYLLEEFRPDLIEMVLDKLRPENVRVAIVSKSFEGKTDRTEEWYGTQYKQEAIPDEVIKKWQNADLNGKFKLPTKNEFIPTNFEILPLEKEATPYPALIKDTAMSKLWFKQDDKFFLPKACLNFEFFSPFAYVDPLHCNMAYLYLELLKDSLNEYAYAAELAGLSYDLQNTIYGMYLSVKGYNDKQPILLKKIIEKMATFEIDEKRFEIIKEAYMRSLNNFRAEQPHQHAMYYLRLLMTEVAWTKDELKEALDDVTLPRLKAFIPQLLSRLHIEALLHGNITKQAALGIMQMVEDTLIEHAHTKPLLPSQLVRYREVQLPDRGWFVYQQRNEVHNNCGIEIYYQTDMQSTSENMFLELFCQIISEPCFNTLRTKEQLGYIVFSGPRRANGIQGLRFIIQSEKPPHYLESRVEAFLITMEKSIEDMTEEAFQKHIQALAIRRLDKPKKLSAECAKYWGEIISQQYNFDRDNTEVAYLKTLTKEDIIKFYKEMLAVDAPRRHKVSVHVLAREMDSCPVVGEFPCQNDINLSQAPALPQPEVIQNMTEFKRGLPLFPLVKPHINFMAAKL
# Rin1-Abl PPI inh: inhibitors of human Rin1-Abl protein interaction. TR-FRET Rin1/Abl binding, biochemical. P00519+Q13671. inhibition, % at 7.35 µM. 360,000 tested, 0.4% active; in the data active = inhibition above about 5%, passing the limit was not always enough
# IDE inh: inhibitors of human insulin-degrading enzyme in cells; inhibition, % at 5.59 µM; 320,000 tested, 0.41% active; HEK cells, FAbetaB cleavage, fluorescence polarization; P14735;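 active = percent inhibition above the average of all tested compounds plus 3 SD, set per screening campaign, cut at about 16% in these data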;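 note: IDE supplied by intact live HEK cells; FP after avidin binding of uncleaved biotin substrate so inhibition keeps polarization high; 0% = DMSO wells and 100% = 60 µM reference IDE inhibitor Ii1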
# Rpn11 inh conf: Rpn11 inhibition confirmation, single concentration; shares compounds with Rpn11 block; purified human 26S proteasome, Ub4-pepOG fluorescence polarization; proteasome pretreated with epoxomicin; inhibition, % at 20 µM; 1,900 tested, 29% active
# MMP-2 counter: MMP-2 (human) inhibition counter-screen; recombinant MMP-2, FRET peptide cleavage fluorescence; inhibition, % at 20 µM; shares compounds with Rpn11 block; 1,900 tested, 4% active; AID 602330;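 note: human MMP-2 activated beforehand with APMA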
# Thrombin inh: thrombin (bovine) inhibition counter-screen; shares compounds with Rpn11 block; bovine thrombin cleavage of Ub4-pepOG, fluorescence polarization; inhibition, % at 20 µM; 1,900 tested, 13% active; AID 602333;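 active = mean inhibition at least 40% at 20 µM, or signal 3 deviations below plate average, so some actives read negative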;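 note: plate controls were thrombin with DMSO for no effect and buffer wells lacking thrombin for full effect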
# Starred values were filed as active, the others as inactive; u = inconclusive; x = no result given; + = active, no number. Rows were chosen to be rich in hits. Some 2.3% of all compounds tested hit in one or more screens of this group. Cut-off read from the data, not from the text of the source, unless noted: active = inhibition above about 40%; inactive = the rest.
SMILES,Calb FLC,Rpn11 block,TPT1 inhibitor,IDE act,Rin1-Abl PPI inh,IDE inh,Rpn11 inh conf,MMP-2 counter,Thrombin inh
COC(=O)c1ccc(NC(=O)c2ccc(NC(=O)c3ccco3)cc2)cc1,-8.5,96.3*,7.8,8.5,-2.9,4.0,84.9*,7.1,0.2
Cc1ccc([C@@H]2CC(=O)[C@@H]3CN(S(=O)(=O)c4ccc(C)cc4)[C@H](c4ccc(Cl)cc4)C[C@@H]3N2S(=O)(=O)c2ccc(Cl)cc2)cc1,x,9.6,x,x,-2.6,x,x,x,x
COc1cc(C)c2c(c1C=O)Oc1c(c(C)c(O)c3c1C(O)OC3=O)OC2=O (stereo not drawn),-4.2,40.7*,4.1,1.2,2.5,-5.2,25.1,21.3,14.2
COc1cc(/C=C2\SC(=S)N(N(C)c3ccccc3)C2=O)ccc1O,1.0,57.3*,12.7,-24.3,-1.7,11.7,6.2,-16.1,9.2
Cc1cnc(C(=O)OCC(=O)N2CCC(C)CC2)cn1,x,-2.8,x,-2.5,-1.7,4.5,x,x,x
Cc1ccccc1OCC(=O)Nc1ccc(S(=O)(=O)Nc2ccccn2)cc1,-21.5,-8.7,6.8,9.0,2.9,-2.9,x,x,x
O=C(C[C@H]1C[C@H](C(=O)N2CCCCC2)[C@@]2(CCc3ccccc3)c3[nH]c4cc(-c5ccco5)ccc4c3CCN2C1=O)NCc1cccc(C(F)(F)F)c1,x,61.3*,x,3.3,1.4,x,11.3,5.2,-29.6
CC(NC(=O)C1CCN(C(=O)c2cccs2)CC1)c1ccc(S(N)(=O)=O)cc1 (stereo not drawn),x,66.9*,x,3.1,5.4,1.6,62.7*,-116.9,-8.1
C[C@@H]1CN([C@@H](C)CO)C(=O)c2cc(NC(=O)CCC(F)(F)F)ccc2O[C@H]1CN(C)S(=O)(=O)c1ccc(Cl)cc1,x,-8.6,x,0.4,2.6,1.5,x,x,x
CC(=O)c1cccc(S(=O)(=O)N2CCN(c3nc4cc(C)cc(C)c4cc3C#N)CC2)c1,0.2,42.8*,4.8,6.8,-5.4,11.4,0.5,-21.3,-11.4
CCC1CCCCN1CCCn1c(=S)[nH]c2ccccc2c1=O (stereo not drawn),-3.6,72.5*,-1.5,1.6,2.6,-0.4,-1.8,-5.5,-8.6
O=C(NCCCN1CCOCC1)c1ccc2c(c1)N(Cc1cccc(Cl)c1)C(=O)CS2,-15.2,-0.1,0.2,-1.9,2.7,0.0,x,x,x
COc1nc(Nc2nc3ccccc3c(=O)[nH]2)nc2ccc(C)cc12,1.2,42.9*,-2.5,9.6,-3.3,2.6,15.6,-6.1,4.6
COc1ccc(-n2nc(C(=O)NCC(=O)Nc3cccc(Cl)c3)c3ccccc3c2=O)cc1OC,31.6,31.3,1.5,3.4,-4.0,1.0,x,x,x
CS(=O)(=O)C1=NSC2=NC(=O)/C(=C\c3cccn3-c3ccc(Cl)cc3)C(=N)N21,7.2,46.6*,6.5,1.7,-0.8,-2.8,76.5*,38.8,120.2*
Cc1cccc(C(=O)OCC(=O)NCc2cccs2)c1,3.7,8.3,-1.4,4.7,2.8,-0.1,x,x,x
C/C(CC(=O)NCc1ccco1)=N\NC(=O)Cc1cccc2ccccc12,-3.2,-7.0,2.3,-4.7,-0.5,3.4,x,x,x
CCOc1ccc(C(=O)NCC(=O)OCCCC(=O)c2ccc(F)cc2)cc1OCC,x,-4.0,x,2.4,3.5,-3.2,x,x,x
Cc1cc(C(=O)CSCCCn2c(=O)[nH]c3ccccc32)c(C)n1C,2.3,-5.9,-1.1,1.1,2.9,1.2,x,x,x
c1ccc(CCNc2cc(-c3ccc4ccccc4c3)nc3ccnn23)nc1,x,-0.3,x,x,-0.6,x,x,x,x
Nc1nc2ccccc2n1C(=O)c1ccco1,9.7,48.2*,x,1.8,1.7,x,-4.7,-36.7,-13.9
CCOc1ccc(C(=O)NCC(=O)NCCCSc2ccccc2)cc1OCC,-6.3,9.7,-2.9,-0.8,-3.5,2.2,x,x,x
CC1CCCN(c2ccc([N+](=O)[O-])s2)C1 (stereo not drawn),-19.8,52.6*,x,-3.5,-19.1,x,39.4,-38.1,30.1
Cc1ccc(C2C(/C=C3/SC(=S)NC3=O)=C(c3cccs3)Oc3ccccc32)cc1 (stereo not drawn),4.3,48.7*,9.4,-1.4,-4.3,3.8,45.4*,41.2*,15.8
O=C(c1ccco1)N1CCN(C(=O)c2cc(-c3ccncc3)nc3ccc(Br)cc23)CC1,-1.6,64.8*,12.6,-1.6,-4.5,1.3,-16.3,-2.7,0.1
SMILES,Calb FLC,Rpn11 block,TPT1 inhibitor,IDE act,Rin1-Abl PPI inh,IDE inh,Rpn11 inh conf,MMP-2 counter,Thrombin inh
COc1cccc(CN(C)C(=O)c2cc(S(=O)(=O)NC3CCCCC3)ccc2C)c1OC,x,-3.6,x,0.8,-0.8,1.4,x,x,x
Cc1cc(N)c(NC2=CC(=O)CC(C)(C)C2)cc1C,12.6,53.8*,-0.7,-1.1,-1.3,3.9,7.8,-9.3,3.4
Cc1cc(=O)n2[nH]c(-c3ccsc3-n3c(C)ccc3C)cc2n1,-1.9,39.1*,14.7,-0.6,2.8,11.7,-7.1,-5.9,12.1
CC(C)(O)c1cc2ccc(C#CCCN3C(=O)c4ccccc4C3=O)cc2c(=O)o1,x,-3.7,x,5.6,-2.3,3.3,x,x,x
CCOc1ccc(Nc2ccc([N+](=O)[O-])c3nonc23)cc1,70.8,-0.2,2.2,-1.0,-11.5,-0.8,x,x,x
CO[C@H]1O[C@H](C)[C@@H](O)C[C@H]1NC(=O)OCc1ccccc1,3.7,2.2,-2.8,1.1,-0.3,2.0,x,x,x
O=C(C[C@H]1C[C@H](C(=O)N2CCCCC2)[C@@]2(CCc3ccccc3)c3[nH]c4cc(-c5ccco5)ccc4c3CCN2C1=O)NCCC1=CCCCC1,x,56.5*,x,4.3,-1.7,x,-6.9,5.7,-11.7
CC(=O)Nc1ccc(C(=O)Nc2cccc(-c3cnc4ccccc4n3)c2)cc1,-2.7,+,x,-3.2,-2.4,x,-1.4,1.3,1.2
O=C(/C=C/c1ccc(Br)cc1)c1ccc(NC(=O)c2ccco2)cc1,-5.9,55.3*,2.8,0.0,-3.2,5.2,3.2,-20.5,1.4
Cc1ccc(CS(=O)(=O)Cc2ccc(C(=O)NCc3cccs3)o2)cc1,15.3,-0.3,0.5,7.9,-0.7,3.3,x,x,x
Cc1ccc(-c2cc(C(=O)N3CCCc4ccccc43)c3ccccc3n2)cc1,5.3,5.5,1.0,4.0,2.6,-0.3,x,x,x
NS(=O)(=O)c1ccc(CCNC(=O)CCc2nc3sc4c(c3c(=O)[nH]2)CCCC4)cc1,3.2,41.0*,9.6,1.6,-1.3,4.4,26.3,-28.5,15.6
CCN(C(=O)CSc1nnc(-c2ccc(F)cc2)n1C)C1CCS(=O)(=O)C1 (stereo not drawn),x,-5.6,x,6.2,-0.1,-1.3,x,x,x
O=C(Nc1ccc(S(=O)(=O)Nc2ccccc2)cc1)C1COc2ccccc2O1 (stereo not drawn),u,62.5*,-0.5,-0.4,0.1,-4.8,-7.5,0.1,-4.1
CCOC(=O)C1CCN(C(=O)CCc2nc3sc4c(c3c(=O)[nH]2)CCCC4)CC1,10.4,41.0*,21.9,0.4,-3.2,-0.2,66.8*,-3.6,46.5*

# Compound activity from PubChem BioAssay.
